Test [1] deals with Mitogen-activated protein kinase 3 (Homo sapiens) (UniProt P27361). The note with it: at 1 µM.
The target of test [2] is SRSF protein kinase 3 (Homo sapiens) (UniProt Q9UPE1). The settings on record: at 0.1 µM.
For test [3] the target is unchanged. The note with it: at 1 µM.
In test [4] the target is Mitogen-activated protein kinase 14 (Homo sapiens) (UniProt Q16539). The settings on record: at 0.1 µM.
The target is the same in test [5]. The settings on record: at 1 µM.
Test [6] concerns the target Mitogen-activated protein kinase 11 (Homo sapiens) (UniProt Q15759). The note with it: at 0.1 µM.
Test [7] has the same target. The settings on record: at 1 µM.
The target of test [8] is T1, Mitogen-activated protein kinase 13 (Homo sapiens) (UniProt O15264).
T1 sequence (whole entry): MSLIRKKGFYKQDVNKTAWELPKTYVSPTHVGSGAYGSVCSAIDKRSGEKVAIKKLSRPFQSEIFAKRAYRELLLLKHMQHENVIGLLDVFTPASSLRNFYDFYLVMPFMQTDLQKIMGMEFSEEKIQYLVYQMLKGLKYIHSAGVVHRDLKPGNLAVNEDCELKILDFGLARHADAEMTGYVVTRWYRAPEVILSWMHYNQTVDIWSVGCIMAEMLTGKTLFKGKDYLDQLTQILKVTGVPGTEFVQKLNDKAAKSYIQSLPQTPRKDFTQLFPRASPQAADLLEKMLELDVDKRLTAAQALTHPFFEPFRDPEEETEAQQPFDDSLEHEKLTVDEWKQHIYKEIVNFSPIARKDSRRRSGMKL
The note with it: at 0.1 µM.

In test [9] the target is T1, Mitogen-activated protein kinase 13 (Homo sapiens). The note with it: at 1 µM.
Test [10] concerns the target T2, Mitogen-activated protein kinase 12 (Homo sapiens) (UniProt P53778).
T2 sequence (whole entry): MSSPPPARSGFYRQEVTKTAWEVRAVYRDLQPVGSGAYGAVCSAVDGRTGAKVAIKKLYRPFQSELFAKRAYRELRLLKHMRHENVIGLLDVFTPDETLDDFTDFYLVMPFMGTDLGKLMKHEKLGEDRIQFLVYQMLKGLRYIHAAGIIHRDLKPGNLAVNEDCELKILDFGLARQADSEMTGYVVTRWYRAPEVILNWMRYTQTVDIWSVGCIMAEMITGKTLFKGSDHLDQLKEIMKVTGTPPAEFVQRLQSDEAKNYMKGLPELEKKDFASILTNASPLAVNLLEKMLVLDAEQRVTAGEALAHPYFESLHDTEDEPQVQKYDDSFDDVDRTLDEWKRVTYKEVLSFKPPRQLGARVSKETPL
The note with it: at 0.1 µM.

Test [11] concerns the target T2, Mitogen-activated protein kinase 12 (Homo sapiens). The settings on record: at 1 µM.
The target in test [12] is SRSF protein kinase 1 (Homo sapiens) (UniProt Q96SB4). The note with it: at 0.1 µM.
For test [13] the target is unchanged. The note with it: at 1 µM.
The target in test [14] is Phosphatidylinositol 4,5-bisphosphate 3-kinase catalytic subunit alpha isoform (Homo sapiens) (UniProt P42336). The settings on record: at 0.1 µM.
For test [15] the target is unchanged. The note with it: at 1 µM.
For test [16], the target named is T3, Phosphatidylinositol 4,5-bisphosphate 3-kinase catalytic subunit delta isoform (Homo sapiens) (UniProt O00329).
T3 sequence (whole entry): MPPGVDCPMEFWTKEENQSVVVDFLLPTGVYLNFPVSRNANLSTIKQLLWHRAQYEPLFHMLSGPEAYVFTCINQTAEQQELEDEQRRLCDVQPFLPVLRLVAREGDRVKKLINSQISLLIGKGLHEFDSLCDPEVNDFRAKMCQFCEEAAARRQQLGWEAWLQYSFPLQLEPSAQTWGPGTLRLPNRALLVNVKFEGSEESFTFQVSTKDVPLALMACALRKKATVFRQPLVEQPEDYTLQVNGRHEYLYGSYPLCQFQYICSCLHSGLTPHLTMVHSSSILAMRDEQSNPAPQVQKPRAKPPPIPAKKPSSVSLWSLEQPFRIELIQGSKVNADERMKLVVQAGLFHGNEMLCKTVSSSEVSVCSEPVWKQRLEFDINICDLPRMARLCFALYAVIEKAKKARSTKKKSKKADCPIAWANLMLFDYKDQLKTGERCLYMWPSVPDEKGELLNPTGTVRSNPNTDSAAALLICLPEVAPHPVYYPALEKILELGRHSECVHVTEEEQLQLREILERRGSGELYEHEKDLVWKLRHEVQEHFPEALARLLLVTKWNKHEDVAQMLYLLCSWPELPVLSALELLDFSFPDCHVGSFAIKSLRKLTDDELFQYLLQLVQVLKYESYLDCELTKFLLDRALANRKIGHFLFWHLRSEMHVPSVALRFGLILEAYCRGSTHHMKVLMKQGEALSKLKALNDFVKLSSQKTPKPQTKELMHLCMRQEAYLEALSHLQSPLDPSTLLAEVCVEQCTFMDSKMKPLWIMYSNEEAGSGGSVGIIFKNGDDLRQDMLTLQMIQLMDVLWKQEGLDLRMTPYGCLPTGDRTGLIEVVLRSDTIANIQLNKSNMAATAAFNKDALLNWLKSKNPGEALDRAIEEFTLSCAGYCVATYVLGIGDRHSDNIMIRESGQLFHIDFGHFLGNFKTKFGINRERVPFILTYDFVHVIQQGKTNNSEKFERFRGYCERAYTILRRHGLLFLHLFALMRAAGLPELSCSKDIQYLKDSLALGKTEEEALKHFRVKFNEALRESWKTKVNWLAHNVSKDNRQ
The settings on record: at 0.1 µM.

The target in test [17] is T3, Phosphatidylinositol 4,5-bisphosphate 3-kinase catalytic subunit delta isoform (Homo sapiens). The note with it: at 1 µM.
In test [18] the target is Phosphatidylinositol 4-kinase beta (Homo sapiens) (UniProt Q9UBF8). The note with it: at 0.1 µM.
The target is the same in test [19]. The settings on record: at 1 µM.
The target in test [20] is Sphingosine kinase 1 (Homo sapiens) (UniProt Q9NYA1). The note with it: at 0.1 µM.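 Note: mean percent inhibition of SPHK1 activity, measured within the GSK PKIS screening panel.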

By inhibition is commonly meant the relative decrease from the control value, in per cent.

Chain of Mitogen-activated protein kinase 14 (Homo sapiens) (Q16539 whole entry): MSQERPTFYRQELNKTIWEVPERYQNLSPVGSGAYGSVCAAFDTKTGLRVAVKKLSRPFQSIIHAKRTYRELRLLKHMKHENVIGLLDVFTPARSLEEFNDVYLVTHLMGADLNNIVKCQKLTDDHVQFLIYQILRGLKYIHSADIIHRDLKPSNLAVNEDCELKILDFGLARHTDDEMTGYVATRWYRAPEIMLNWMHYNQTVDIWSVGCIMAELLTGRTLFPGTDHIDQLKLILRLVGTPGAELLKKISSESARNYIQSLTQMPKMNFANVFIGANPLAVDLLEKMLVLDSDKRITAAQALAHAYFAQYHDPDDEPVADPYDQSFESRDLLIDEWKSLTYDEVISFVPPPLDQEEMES
Chain of Sphingosine kinase 1 (Homo sapiens) (Q9NYA1 whole entry): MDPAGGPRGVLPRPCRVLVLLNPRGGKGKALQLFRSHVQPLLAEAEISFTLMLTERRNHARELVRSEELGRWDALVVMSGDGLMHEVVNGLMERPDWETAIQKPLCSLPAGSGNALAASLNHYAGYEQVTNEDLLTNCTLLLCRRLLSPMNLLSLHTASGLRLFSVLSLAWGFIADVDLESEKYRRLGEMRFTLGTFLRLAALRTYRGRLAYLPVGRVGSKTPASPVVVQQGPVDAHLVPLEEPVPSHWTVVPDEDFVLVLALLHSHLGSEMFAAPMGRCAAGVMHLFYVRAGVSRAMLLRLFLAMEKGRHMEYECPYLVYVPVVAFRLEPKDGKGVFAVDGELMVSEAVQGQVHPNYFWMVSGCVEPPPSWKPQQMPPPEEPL
Chain of Mitogen-activated protein kinase 11 (Homo sapiens) (Q15759 whole entry): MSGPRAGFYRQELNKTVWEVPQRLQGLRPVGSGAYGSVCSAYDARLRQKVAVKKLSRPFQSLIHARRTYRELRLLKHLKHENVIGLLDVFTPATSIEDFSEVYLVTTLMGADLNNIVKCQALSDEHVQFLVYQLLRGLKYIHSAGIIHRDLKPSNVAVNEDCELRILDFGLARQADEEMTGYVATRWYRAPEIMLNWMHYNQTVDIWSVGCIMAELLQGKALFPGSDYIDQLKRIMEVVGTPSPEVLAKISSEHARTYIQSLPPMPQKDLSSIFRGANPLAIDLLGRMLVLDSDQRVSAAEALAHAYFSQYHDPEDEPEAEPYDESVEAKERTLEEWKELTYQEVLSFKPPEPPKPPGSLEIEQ
Chain of Phosphatidylinositol 4-kinase beta (Homo sapiens) (Q9UBF8 2-816 limits assumed): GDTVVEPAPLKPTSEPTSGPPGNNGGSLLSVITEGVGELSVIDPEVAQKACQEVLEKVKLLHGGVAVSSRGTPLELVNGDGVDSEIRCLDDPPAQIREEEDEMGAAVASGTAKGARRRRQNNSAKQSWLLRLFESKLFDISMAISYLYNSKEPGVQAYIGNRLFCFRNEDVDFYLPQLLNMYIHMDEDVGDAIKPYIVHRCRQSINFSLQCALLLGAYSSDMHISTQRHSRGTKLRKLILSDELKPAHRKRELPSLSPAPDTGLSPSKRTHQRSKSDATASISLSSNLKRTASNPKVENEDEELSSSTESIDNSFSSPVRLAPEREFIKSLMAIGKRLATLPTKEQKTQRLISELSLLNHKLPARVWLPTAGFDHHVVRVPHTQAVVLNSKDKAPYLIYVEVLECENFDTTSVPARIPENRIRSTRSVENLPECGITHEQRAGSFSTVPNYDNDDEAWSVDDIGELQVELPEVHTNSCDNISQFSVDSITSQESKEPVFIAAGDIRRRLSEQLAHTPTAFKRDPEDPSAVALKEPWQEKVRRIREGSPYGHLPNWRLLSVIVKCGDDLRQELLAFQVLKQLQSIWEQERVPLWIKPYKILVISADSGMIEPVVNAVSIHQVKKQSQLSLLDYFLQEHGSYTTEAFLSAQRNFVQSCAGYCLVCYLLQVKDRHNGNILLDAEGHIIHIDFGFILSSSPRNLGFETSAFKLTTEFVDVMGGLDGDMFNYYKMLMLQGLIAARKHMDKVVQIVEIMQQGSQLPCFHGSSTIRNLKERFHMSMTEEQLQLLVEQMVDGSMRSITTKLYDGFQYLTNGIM
Chain of Mitogen-activated protein kinase 3 (Homo sapiens) (P27361 whole entry): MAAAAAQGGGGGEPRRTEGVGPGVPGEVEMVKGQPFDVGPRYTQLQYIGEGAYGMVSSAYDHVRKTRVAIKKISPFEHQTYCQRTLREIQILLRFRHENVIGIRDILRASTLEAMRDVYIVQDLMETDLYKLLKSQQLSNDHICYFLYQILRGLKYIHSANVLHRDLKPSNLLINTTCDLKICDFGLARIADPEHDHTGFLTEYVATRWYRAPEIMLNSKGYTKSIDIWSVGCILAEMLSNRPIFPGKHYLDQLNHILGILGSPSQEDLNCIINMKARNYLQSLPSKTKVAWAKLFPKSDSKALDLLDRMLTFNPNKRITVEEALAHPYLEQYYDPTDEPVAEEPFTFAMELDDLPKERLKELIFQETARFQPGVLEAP
Chain of SRSF protein kinase 1 (Homo sapiens) (Q96SB4 whole entry): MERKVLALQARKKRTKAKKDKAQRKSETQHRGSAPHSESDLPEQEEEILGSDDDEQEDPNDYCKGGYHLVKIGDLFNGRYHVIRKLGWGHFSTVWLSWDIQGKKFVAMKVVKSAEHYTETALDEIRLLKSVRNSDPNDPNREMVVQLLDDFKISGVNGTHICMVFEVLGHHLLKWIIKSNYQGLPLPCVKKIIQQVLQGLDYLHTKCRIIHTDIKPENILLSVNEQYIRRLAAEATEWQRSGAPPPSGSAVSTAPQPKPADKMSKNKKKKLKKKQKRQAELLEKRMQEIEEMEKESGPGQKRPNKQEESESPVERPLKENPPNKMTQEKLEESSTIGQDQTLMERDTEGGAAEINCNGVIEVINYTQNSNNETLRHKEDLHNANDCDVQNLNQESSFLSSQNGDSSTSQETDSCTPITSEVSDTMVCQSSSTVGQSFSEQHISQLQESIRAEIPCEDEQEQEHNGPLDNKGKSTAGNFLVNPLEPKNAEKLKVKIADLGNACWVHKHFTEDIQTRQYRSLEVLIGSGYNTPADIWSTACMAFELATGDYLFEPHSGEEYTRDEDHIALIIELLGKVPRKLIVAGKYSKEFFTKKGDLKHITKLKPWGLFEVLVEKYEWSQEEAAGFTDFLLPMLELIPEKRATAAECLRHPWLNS
Chain of SRSF protein kinase 3 (Homo sapiens) (Q9UPE1 whole entry): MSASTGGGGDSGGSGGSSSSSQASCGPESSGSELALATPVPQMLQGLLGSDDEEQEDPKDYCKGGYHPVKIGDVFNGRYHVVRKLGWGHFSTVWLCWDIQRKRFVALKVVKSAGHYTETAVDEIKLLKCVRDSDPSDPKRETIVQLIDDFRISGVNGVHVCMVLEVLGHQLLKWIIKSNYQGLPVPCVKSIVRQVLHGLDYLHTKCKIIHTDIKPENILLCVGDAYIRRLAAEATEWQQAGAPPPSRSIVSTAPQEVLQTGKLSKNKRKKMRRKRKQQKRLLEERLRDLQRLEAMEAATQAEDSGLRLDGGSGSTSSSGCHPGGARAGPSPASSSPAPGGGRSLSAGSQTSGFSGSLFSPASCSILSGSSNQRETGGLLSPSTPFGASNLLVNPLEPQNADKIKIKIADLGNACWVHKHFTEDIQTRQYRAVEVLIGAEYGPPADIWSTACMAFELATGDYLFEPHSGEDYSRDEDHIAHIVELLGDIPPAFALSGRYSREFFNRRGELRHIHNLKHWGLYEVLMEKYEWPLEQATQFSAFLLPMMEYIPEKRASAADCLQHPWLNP
Chain of Phosphatidylinositol 4,5-bisphosphate 3-kinase catalytic subunit alpha isoform (Homo sapiens) (P42336 whole entry, canonical isoform): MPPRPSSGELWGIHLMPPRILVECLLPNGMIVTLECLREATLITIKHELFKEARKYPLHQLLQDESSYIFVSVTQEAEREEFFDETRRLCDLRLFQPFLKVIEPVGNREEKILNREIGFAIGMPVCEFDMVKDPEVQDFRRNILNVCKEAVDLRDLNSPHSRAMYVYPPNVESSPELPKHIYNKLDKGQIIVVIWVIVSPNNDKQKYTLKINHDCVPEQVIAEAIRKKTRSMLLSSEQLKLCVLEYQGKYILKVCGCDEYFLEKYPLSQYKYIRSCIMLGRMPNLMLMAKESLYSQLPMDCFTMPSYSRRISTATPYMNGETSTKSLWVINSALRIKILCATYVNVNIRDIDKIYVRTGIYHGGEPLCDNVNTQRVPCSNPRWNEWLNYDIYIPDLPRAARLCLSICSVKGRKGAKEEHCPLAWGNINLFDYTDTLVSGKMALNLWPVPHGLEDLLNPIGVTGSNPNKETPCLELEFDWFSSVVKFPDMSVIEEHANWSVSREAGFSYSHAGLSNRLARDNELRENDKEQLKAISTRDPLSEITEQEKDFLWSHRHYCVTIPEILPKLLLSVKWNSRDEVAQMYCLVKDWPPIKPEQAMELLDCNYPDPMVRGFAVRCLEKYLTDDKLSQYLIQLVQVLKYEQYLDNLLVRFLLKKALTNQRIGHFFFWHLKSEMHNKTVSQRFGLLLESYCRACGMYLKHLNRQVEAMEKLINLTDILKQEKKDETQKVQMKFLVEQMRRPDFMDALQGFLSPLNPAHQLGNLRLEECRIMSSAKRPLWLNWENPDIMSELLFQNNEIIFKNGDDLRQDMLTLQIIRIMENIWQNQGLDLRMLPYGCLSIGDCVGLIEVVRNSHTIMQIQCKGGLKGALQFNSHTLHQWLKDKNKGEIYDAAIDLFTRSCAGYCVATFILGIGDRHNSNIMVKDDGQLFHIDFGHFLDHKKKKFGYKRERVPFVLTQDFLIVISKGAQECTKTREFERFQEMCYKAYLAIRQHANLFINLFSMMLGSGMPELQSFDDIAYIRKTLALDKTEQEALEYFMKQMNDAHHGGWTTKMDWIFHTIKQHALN

As for `CCCN(CCS(C)(=O)=O)Cc1ccc(-c2ccc3ncnc(Nc4ccc(OCc5cccc(F)c5)c(Cl)c4)c3c2)o1`, the inhibition in test [1] was 2.62%; in test [2], -1.91%; in [3], -0.61%; in test [4], 10.4%; in [5], 4.25%; in test [6], 0.78%. The inhibition in test [7] was 0.65%; in test [8] it was 4.35%; in test [9], 2.64%; in test [10], 0.9%; in [11], 1.28%; in test [12], -1.14%. For the same compound, the inhibition in test [13] was -0.67%; in [14], 0.82%; in test [15], 4.19%; in test [16] it was 0.06%; in test [17] it was 6.07%; in [18], 1.73%. Also, the results for the inhibition in test [19] and in [20] were 0.08% and 7%, respectively.

In the case of `COC(=O)c1sc(-n2cnc3cc(OC)c(OC)cc32)cc1OCc1ccccc1C(F)(F)F`, the inhibition in test [1] was 2.3%; in test [2] it was -0.91%; in test [3], -2.27%; in test [4], 2.39%; in [5], 9.56%; in test [6] it was 6.02%. Further, the inhibition is 8.21% in test [7]; -0.67% in [8]; 4.4% in test [9]; 0.89% in test [10]; 2.9% in test [11]; -3.05% in test [12]. The inhibition in test [13] was -6.39%; in test [14], 4.25%; in [15], 4.16%; in test [16], 2.55%; in [17] it was 4.61%; in [18], -0.98%. The inhibition is -2.56% in test [19] and -3.91% in [20].

Turning to `COc1ccc(-c2cc(-c3c[nH]nc3-c3ccccn3)ccn2)cc1`, the inhibition in test [1] is 8.82%; in test [2], -0.83%; in test [3], 0.75%; in test [4], 7.92%; in test [5], 37.2%; in test [6], 4.7%. For the same compound, the inhibition in test [7] was 14.1%; in test [8], 2.12%; in [9], 4.1%; in [10], 4.31%; in [11] it was 2.33%; in test [12], -1.02%. The inhibition in [13] was 2.7%; in test [14], 3.47%; in [15] it was 1.91%; in test [16] it was -0.37%; in [17] it was 0.72%; in test [18], 2.38%. Further, the values for the inhibition in test [19] and in test [20] were 2.14% and 1.57%, respectively.

For `c1ccc(COc2ccc(Nc3ncnc4ccc(-c5ccco5)cc34)cc2)cc1`, the inhibition is 1.18% in [1]; -1.34% in test [2]; -0.68% in test [3]; 2.18% in [4]; 2.81% in test [5]; 1.43% in [6]. For the same compound, the inhibition in test [7] is 0.27%; in [8], 0.6%; in [9], -0.53%; in [10], 0.76%; in [11], 0.69%; in test [12], -1.86%. The inhibition in test [13] was -1.65%; in test [14] it was 0.06%; in [15] it was 2.59%; in test [16], 3.33%; in test [17] it was 4.52%; in [18], -1.76%. Besides, the inhibition is -1.04% in [19] and 1.84% in test [20].

For the compound `CS(=O)(=O)CCNCc1ccc(-c2ccc3ncnc(Nc4ccc(OCc5ccccc5)c(C(F)(F)F)c4)c3c2)o1`, the inhibition in test [1] was 3.07%; in test [2], -3%; in [3], -1.24%; in test [4], 5.55%; in test [5], 2.96%; in test [6] it was 4.3%. The inhibition in test [7] is 5.41%; in test [8], 3.67%; in test [9] it was 2.13%; in test [10] it was 2.6%; in test [11] it was 2.8%; in test [12], -2.41%. The inhibition was -1.93% in test [13]; 4.02% in test [14]; 4.89% in test [15]; 0.55% in [16]; 2.2% in [17]; -0.29% in test [18]. The inhibition in test [19] was determined as 1.06%; in [20], 0.51%.

Consider `COc1ccc2c(-c3ccnc(Nc4cccc(OC(F)(F)F)c4)n3)cnn2n1`, for which the inhibition was 3.9% in test [1]; -1.04% in test [2]; 2.71% in test [3]; 2.92% in test [4]; 8.4% in [5]; 0.17% in test [6]. Further, the inhibition was 5.04% in [7]; -1.73% in test [8]; 7.58% in [9]; 1.78% in test [10]; 2.47% in test [11]; -0.39% in test [12]. Moreover, the inhibition is 3.84% in [13]; 2.57% in [14]; 6.99% in test [15]; 0.71% in test [16]; 5.67% in test [17]; 0.16% in [18]. The results for the inhibition in test [19] and in [20] were 2.84% and 0%, respectively.

For the compound `N#Cc1c(NC(=O)CN2CCOCC2)sc2c1CCCC2`, the inhibition is 6.78% in test [1]; -1.65% in test [2]; 2.65% in test [3]; 5.67% in test [4]; 9.2% in test [5]; 1.86% in [6]. Besides, the inhibition is 7.38% in test [7]; 6% in [8]; 5.61% in test [9]; 3.4% in [10]; 3.63% in [11]; -1.48% in test [12]. Besides, the inhibition in test [13] came to 3.81%; in test [14], 3.43%; in test [15], 3.19%; in test [16], 0.47%; in test [17], 0.45%; in test [18], 0.92%. The inhibition is -0.98% in test [19] and 0.08% in [20].

The values are drawn from ChEMBL document CHEMBL1961873, “Compounds: GSK PKIS; Assays: Nanosyn kinase panel” (2012).
